Legend:
Experiment in all cases: log2 ratio of Biotin-Ahx-Ub-VS probe labelling (fragment/DMSO); higher = less target engagement (more negative = stronger competition), active = hit call of the paper (q ≤ 0.05, log2 ratio ≤ -1)
Details in all cases: compound concentration: 200 uM; treatment time: 3 h
USP9X = USP9X (UniProt Q93008)
Method in brief: (§1)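 In triplicate, 495 µg of HEK293T lysate per sample was incubated with fragment at 200 µM or vehicle for 3 h. Biotin-Ahx-Ub-VS was then added to 0.5 µM final for 1 h, and labelled DUBs were captured with NeutrAvidin, digested with LysC and trypsin, and measured by diaPASEF LC-MS/MS. Data are average log2 fragment/vehicle ratios by unpaired t-test from global-median-normalised Spectronaut label-free quantities, restricted to proteins with ≥2 unique peptides.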

UniProt O00487 = biological target: UniProt O00487
Method in brief: as §1

UniProt O00507 = biological target: UniProt O00507
Method in brief: as §1

UniProt P51784 = biological target: UniProt P51784
Method in brief: as §1

UniProt Q5T2D3 = biological target: T1, UniProt Q5T2D3
T1 sequence (whole entry): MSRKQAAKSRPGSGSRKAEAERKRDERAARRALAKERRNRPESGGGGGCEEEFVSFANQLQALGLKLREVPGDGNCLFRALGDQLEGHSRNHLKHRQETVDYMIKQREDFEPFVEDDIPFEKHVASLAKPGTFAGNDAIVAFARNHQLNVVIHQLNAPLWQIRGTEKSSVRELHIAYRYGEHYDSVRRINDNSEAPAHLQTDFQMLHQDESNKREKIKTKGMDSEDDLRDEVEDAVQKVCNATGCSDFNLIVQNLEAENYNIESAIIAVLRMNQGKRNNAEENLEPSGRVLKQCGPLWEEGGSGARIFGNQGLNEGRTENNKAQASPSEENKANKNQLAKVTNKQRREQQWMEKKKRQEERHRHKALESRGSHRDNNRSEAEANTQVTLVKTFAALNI
Method in brief: as §1

UniProt Q8TE49 = biological target: T2, UniProt Q8TE49
T2 sequence (whole entry): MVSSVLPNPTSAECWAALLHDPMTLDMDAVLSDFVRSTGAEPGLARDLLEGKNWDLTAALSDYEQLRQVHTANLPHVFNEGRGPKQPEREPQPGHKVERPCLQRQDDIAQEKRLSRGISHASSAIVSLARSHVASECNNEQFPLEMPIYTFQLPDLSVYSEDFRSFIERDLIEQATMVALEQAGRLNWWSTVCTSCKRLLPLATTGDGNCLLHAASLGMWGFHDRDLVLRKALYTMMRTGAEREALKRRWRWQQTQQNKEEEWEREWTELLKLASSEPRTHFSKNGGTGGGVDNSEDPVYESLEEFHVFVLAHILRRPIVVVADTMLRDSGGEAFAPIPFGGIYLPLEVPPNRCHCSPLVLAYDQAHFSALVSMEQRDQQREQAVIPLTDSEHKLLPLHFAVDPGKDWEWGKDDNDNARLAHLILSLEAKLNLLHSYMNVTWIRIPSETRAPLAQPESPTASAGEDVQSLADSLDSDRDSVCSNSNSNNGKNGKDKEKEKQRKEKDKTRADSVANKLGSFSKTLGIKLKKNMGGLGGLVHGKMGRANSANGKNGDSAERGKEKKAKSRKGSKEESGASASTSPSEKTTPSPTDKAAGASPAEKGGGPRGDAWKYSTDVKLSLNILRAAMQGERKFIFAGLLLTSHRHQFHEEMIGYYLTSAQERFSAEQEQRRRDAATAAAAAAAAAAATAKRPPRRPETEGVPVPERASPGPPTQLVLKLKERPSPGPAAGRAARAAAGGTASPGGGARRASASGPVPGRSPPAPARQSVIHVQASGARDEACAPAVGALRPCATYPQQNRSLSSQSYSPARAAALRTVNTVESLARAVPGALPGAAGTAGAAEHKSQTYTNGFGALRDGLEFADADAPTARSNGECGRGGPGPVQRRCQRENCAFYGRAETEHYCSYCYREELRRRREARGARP
Method in brief: as §1

UniProt Q9P2H5 = biological target: T3, UniProt Q9P2H5
T3 sequence (whole entry): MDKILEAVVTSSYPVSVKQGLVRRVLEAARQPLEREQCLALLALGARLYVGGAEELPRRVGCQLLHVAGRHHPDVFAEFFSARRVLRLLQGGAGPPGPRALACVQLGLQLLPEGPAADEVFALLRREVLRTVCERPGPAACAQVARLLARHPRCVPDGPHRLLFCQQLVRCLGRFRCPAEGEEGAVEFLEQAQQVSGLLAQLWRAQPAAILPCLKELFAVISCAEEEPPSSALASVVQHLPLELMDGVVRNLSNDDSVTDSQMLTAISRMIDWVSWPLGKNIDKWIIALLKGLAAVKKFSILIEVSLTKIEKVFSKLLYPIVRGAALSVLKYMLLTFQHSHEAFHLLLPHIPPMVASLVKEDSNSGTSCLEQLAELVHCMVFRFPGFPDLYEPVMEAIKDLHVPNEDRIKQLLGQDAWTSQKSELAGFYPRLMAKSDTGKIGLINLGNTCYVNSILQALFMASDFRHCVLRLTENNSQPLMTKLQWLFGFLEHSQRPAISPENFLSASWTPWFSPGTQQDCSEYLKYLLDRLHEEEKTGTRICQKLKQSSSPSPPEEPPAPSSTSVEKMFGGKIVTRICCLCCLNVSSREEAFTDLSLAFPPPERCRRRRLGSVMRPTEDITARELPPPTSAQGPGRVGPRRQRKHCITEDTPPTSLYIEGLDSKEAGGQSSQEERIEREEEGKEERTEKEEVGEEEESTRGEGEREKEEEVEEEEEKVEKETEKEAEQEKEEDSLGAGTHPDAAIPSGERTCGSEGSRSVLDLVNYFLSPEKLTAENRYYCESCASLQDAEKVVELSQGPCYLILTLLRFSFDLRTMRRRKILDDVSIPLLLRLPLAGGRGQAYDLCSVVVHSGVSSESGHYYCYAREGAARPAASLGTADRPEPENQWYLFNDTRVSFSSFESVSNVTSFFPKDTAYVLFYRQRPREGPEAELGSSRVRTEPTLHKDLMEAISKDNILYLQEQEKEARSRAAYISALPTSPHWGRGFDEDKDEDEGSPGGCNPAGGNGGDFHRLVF
Method in brief: as §1

UniProt Q9UGI0 = biological target: T4, UniProt Q9UGI0
T4 sequence (whole entry): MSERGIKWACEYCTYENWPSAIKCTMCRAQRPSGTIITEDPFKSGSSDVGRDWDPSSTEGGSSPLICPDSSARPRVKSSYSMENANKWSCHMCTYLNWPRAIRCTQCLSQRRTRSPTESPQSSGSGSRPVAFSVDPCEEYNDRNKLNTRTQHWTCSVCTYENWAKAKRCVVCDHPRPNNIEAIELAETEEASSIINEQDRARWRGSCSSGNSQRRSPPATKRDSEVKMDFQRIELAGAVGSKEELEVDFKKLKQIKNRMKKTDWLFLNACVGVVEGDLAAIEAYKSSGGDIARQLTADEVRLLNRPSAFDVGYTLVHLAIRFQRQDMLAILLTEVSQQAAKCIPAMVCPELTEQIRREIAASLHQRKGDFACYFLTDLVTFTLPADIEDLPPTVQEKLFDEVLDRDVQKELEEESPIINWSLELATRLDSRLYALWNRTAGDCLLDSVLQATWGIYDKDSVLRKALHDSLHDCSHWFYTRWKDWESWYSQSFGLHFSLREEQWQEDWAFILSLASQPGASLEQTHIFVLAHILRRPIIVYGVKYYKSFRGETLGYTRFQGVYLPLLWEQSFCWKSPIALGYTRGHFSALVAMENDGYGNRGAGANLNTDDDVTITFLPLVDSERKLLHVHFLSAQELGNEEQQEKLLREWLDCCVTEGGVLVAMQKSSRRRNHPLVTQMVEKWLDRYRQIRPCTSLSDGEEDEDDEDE
Method in brief: as §1

YOD1 = biological target: T5, YOD1 (UniProt Q5VVQ6)
T5 sequence (whole entry): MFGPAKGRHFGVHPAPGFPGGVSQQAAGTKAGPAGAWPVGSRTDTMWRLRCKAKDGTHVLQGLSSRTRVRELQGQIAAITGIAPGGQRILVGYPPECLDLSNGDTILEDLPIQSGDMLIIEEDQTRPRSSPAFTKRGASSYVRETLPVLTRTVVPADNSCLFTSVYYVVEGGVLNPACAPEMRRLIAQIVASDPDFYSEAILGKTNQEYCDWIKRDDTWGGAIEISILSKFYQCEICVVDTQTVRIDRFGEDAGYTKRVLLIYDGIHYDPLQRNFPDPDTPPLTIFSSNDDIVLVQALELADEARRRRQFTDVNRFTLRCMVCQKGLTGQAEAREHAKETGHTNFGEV
Method in brief: as §1

Measured: log2 ratio of Biotin-Ahx-Ub-VS probe labelling

Chain of USP9X (Q93008 whole entry, the tested form may be a part): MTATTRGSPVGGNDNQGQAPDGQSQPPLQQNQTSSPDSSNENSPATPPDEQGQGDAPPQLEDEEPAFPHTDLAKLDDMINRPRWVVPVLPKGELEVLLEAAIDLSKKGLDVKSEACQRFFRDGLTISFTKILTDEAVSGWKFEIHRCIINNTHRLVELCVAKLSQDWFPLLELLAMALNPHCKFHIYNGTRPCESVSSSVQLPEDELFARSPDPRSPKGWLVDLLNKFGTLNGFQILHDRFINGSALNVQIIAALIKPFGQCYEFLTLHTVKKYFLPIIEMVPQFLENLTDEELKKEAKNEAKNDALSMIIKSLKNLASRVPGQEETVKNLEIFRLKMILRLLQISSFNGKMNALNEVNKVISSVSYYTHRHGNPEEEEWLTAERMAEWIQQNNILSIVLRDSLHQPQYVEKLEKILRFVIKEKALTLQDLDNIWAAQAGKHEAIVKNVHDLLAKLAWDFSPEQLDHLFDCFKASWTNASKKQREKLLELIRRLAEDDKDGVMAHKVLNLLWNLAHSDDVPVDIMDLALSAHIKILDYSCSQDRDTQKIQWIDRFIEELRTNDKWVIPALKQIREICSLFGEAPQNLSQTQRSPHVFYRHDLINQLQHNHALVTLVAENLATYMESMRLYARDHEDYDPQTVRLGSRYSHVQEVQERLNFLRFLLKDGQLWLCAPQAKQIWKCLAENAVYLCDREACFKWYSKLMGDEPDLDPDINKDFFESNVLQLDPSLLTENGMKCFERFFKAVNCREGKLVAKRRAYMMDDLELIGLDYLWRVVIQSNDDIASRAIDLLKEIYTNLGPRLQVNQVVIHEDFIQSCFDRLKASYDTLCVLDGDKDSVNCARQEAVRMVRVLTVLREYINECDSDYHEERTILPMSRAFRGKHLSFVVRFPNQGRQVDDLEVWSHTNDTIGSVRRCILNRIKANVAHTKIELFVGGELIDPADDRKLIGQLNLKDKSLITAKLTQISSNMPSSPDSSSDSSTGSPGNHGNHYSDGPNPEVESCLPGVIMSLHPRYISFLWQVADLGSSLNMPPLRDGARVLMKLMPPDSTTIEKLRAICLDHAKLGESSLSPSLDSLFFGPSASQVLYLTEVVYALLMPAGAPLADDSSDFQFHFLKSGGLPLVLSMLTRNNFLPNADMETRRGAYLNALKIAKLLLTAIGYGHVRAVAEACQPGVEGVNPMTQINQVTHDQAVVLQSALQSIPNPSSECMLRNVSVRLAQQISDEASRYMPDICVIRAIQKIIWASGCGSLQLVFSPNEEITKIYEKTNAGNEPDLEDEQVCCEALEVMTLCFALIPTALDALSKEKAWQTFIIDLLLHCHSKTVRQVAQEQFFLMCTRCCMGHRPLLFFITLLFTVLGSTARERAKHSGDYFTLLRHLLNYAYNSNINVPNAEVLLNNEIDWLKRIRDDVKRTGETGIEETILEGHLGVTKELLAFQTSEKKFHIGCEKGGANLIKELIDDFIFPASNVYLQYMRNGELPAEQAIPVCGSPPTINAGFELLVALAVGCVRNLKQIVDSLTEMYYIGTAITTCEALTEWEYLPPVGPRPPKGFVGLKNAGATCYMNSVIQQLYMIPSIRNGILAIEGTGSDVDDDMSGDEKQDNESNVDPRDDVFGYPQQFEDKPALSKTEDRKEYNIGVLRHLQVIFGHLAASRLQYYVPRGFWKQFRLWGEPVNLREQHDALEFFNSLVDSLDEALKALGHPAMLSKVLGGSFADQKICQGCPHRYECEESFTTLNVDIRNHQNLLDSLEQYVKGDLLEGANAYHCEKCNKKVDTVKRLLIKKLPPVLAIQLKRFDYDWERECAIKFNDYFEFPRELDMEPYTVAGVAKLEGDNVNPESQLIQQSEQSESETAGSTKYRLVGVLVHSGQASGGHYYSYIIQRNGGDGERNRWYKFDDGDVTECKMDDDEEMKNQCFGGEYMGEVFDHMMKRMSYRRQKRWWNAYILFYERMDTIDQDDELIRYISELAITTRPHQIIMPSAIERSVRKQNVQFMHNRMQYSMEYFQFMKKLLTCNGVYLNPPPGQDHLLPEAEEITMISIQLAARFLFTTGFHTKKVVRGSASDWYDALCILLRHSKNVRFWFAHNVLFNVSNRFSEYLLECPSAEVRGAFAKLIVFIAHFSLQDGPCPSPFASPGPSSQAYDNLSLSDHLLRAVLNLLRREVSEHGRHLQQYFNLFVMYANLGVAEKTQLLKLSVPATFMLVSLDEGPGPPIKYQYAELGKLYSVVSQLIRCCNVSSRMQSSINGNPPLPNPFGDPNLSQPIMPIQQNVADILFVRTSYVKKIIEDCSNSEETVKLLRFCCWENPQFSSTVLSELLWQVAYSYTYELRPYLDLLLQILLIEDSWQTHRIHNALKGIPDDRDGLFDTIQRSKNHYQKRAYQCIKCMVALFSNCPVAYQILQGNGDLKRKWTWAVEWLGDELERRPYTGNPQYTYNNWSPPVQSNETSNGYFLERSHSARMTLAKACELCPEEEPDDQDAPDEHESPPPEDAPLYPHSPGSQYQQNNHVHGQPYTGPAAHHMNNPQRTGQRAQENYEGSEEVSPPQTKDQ
Chain of UniProt P51784 (P51784 whole entry): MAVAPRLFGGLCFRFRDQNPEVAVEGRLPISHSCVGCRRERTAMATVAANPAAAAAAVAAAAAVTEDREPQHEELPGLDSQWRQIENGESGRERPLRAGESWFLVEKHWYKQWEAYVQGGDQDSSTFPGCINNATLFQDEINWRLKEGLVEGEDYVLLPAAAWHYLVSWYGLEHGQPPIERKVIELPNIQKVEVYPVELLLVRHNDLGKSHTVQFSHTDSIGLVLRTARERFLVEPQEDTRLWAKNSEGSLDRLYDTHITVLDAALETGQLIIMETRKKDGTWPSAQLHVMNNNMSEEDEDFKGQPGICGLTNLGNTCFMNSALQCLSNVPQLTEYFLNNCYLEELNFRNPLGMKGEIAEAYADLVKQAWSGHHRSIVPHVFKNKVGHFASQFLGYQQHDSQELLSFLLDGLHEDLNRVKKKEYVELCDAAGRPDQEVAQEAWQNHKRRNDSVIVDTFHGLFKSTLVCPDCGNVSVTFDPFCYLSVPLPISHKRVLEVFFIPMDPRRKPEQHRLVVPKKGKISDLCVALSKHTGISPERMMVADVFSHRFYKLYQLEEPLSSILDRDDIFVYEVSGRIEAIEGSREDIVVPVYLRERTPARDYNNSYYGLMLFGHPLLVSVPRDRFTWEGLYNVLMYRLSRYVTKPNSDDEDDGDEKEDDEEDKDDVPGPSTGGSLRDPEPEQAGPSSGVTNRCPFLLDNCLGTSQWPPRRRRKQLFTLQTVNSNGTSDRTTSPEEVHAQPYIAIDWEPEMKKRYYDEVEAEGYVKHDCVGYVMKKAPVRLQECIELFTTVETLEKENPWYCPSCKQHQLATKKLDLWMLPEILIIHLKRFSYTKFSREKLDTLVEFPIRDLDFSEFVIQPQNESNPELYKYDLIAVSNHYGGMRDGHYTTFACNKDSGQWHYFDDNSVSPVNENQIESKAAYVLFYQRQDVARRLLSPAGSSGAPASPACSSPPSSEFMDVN
Chain of UniProt O00487 (O00487 whole entry): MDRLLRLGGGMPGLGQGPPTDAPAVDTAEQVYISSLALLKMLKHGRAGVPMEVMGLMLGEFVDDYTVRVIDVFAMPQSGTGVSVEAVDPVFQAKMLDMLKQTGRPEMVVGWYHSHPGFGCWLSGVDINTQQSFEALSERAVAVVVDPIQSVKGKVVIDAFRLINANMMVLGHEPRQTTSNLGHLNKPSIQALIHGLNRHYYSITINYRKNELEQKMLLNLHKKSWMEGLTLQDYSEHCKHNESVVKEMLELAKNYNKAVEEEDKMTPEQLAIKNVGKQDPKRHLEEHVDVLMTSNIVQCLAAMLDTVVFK

CC1CCc2onc(CNC(=O)CCl)c2C1 (centres undefined)
inactive: USP9X -0.154 | UniProt O00487 0.0127 | UniProt O00507 0.195 | UniProt P51784 0.152 | UniProt Q5T2D3 -0.305 | UniProt Q8TE49 -0.691 | UniProt Q9P2H5 -0.252 | UniProt Q9UGI0 -0.538 | YOD1 0.146

— the supplement of paper PMC11732987, “Enantioselective OTUD7B fragment discovery through chemoproteomics screening and high-throughput optimisation” (Communications Chemistry, 2025)
